# From PMC7862700, “An all-to-all approach to the identification of sequence-specific readers for epigenetic DNA modifications on cytosine”
# Columns and labels:
# Experiment in all cases: DAPPL (digital affinity profiling via proximity ligation, sequencing); 10 mM Tris-HCl pH 7.5, 50 mM NaCl, 1 mM DTT, 4% glycerol, room temperature, 30 min; GST-TFs on glutathione beads, 16-mer random dsDNA library, 0.1% formaldehyde crosslink after washing; high values mean tight binding
# FEV = target: T1, FEV (Homo sapiens, UniProt Q99581 1-238); settings: protein: recombinant; tags: N-terminal GST; dsDNA, one strand shown
# T1 sequence: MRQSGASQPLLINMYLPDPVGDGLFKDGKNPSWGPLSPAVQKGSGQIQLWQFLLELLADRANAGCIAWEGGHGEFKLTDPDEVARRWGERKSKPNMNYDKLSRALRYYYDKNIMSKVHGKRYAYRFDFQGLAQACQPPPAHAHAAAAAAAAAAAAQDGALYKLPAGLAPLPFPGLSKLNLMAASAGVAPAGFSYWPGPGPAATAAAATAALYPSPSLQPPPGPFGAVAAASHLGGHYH
# Procedure, shortened: (§1)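 GST fusions of human transcription factors were expressed in yeast and captured with glutathione beads. Once given DNA barcodes and pooled alongside a tag-only sample, they were incubated for 30 min at room temperature with 200 nmole of a random double-stranded 16-mer DNA library in Tris/NaCl/DTT/glycerol buffer, then washed, crosslinked (0.1% formaldehyde), proximity-ligated, PCR-amplified and sequenced on an Illumina NextSeq500. The binding signal of each hexamer is its read frequency for a factor divided by its frequency for the tag-only sample.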
# ETV5 = ETV5 (Homo sapiens, UniProt P41161 1-510); settings: protein: recombinant; tags: N-terminal GST; dsDNA, one strand shown
# Chain of ETV5 (P41161 whole entry): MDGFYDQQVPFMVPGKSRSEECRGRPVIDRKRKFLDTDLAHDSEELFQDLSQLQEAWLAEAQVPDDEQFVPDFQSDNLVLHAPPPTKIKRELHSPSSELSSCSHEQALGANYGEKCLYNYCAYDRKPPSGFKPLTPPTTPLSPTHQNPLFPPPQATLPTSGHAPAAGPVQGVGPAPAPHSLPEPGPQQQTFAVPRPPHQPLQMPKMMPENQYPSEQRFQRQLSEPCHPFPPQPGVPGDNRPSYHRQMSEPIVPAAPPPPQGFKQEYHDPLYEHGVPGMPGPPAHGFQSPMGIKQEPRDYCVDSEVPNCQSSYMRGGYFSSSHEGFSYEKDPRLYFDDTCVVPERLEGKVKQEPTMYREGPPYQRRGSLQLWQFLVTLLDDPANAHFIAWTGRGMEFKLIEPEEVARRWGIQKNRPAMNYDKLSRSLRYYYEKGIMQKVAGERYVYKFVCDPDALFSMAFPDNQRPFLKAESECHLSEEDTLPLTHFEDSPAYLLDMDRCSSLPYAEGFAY
# Procedure, shortened: as §1
# HSF1 = HSF1 (Homo sapiens, UniProt Q00613 1-529); settings: protein: recombinant; tags: N-terminal GST; chain copies: 3; dsDNA, one strand shown
# Chain of HSF1 (Q00613 whole entry): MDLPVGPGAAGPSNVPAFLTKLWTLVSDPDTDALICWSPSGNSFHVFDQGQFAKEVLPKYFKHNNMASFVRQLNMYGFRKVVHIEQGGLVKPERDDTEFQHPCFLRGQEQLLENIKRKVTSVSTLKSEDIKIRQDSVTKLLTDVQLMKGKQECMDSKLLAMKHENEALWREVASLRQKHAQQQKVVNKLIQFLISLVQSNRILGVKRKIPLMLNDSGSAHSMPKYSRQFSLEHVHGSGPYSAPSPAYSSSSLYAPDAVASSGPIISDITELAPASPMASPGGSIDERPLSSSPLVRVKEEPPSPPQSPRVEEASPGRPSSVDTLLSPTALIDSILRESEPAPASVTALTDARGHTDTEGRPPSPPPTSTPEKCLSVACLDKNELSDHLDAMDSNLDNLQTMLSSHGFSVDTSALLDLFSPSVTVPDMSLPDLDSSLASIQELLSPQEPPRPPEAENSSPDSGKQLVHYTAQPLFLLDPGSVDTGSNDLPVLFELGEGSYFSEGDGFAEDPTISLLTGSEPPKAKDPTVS
# Procedure, shortened: as §1
# SPIC = target: T2, SPIC (Homo sapiens, UniProt Q8N5J4 1-248); settings: protein: recombinant; tags: N-terminal GST; dsDNA, one strand shown
# T2 sequence: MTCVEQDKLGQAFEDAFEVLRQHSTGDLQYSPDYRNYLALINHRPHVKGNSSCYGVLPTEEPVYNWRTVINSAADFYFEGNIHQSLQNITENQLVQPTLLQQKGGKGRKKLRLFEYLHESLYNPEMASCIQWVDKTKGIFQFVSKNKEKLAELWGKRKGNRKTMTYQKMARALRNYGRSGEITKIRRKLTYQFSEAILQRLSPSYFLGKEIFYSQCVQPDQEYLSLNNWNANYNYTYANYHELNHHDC
# Procedure, shortened: as §1
# ELF4 = ELF4 (Homo sapiens, UniProt Q99607 1-663); settings: protein: recombinant; tags: N-terminal GST; dsDNA, one strand shown
# Chain of ELF4 (Q99607 whole entry): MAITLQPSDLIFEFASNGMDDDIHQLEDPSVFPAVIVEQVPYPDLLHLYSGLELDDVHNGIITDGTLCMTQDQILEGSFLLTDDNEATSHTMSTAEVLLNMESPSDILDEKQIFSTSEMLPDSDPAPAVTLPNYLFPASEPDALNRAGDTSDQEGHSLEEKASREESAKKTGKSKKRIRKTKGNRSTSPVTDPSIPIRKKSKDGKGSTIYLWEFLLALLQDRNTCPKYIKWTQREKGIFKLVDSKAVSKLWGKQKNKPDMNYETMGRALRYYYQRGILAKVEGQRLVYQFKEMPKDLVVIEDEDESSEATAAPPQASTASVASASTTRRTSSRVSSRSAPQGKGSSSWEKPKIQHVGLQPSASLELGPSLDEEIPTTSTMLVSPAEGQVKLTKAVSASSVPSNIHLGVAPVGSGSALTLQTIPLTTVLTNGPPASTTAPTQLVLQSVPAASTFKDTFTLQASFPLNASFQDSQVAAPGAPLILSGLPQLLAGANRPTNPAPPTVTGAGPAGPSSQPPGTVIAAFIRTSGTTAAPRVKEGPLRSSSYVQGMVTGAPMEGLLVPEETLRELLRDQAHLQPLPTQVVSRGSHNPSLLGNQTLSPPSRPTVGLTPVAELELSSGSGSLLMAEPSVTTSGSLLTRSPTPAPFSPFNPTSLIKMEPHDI
# Procedure, shortened: as §1
# ELK4 = target: T3, ELK4 (Homo sapiens, UniProt P28324-2 1-405); settings: protein: recombinant; tags: N-terminal GST; dsDNA, one strand shown
# T3 sequence: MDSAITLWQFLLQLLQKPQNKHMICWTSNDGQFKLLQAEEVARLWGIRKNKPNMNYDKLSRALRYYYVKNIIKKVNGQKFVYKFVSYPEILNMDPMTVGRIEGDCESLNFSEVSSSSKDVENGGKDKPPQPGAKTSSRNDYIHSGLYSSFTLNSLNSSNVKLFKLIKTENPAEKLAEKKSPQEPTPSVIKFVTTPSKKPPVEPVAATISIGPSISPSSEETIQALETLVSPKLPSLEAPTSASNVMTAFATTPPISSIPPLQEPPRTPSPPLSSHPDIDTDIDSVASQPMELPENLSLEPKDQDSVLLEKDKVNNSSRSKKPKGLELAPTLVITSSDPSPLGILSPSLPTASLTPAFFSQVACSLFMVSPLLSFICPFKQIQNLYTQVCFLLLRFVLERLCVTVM
# Procedure, shortened: as §1
# ETV2 = target: T4, ETV2 (Homo sapiens, UniProt O00321 1-342); settings: protein: recombinant; tags: N-terminal GST; dsDNA, one strand shown
# T4 sequence: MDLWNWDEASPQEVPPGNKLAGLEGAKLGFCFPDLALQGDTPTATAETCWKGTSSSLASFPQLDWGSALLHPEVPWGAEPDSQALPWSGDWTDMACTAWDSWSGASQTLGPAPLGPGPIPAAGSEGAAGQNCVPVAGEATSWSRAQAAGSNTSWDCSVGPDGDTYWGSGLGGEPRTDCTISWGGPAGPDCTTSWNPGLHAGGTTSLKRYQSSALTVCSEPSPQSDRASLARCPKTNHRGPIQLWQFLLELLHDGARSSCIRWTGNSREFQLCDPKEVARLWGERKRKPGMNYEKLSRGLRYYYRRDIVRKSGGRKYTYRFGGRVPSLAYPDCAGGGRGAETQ
# Procedure, shortened: as §1
# ELF3 = target: T5, ELF3 (Homo sapiens, UniProt P78545 1-371); settings: protein: recombinant; tags: N-terminal GST; dsDNA, one strand shown
# T5 sequence: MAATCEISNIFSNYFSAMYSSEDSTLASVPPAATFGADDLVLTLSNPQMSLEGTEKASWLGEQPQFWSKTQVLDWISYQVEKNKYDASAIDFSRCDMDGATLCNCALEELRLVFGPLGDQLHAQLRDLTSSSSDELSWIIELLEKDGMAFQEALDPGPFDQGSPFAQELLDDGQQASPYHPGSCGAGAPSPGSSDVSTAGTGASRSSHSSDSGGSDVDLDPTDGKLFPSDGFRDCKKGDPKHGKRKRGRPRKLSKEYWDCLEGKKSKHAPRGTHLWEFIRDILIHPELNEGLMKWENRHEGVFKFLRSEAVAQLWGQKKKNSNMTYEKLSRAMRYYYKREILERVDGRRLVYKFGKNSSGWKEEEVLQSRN
# Procedure, shortened: as §1
# ETV1 = ETV1 (Homo sapiens, UniProt P50549 1-477); settings: protein: recombinant; tags: N-terminal GST; dsDNA, one strand shown
# Chain of ETV1 (P50549 whole entry): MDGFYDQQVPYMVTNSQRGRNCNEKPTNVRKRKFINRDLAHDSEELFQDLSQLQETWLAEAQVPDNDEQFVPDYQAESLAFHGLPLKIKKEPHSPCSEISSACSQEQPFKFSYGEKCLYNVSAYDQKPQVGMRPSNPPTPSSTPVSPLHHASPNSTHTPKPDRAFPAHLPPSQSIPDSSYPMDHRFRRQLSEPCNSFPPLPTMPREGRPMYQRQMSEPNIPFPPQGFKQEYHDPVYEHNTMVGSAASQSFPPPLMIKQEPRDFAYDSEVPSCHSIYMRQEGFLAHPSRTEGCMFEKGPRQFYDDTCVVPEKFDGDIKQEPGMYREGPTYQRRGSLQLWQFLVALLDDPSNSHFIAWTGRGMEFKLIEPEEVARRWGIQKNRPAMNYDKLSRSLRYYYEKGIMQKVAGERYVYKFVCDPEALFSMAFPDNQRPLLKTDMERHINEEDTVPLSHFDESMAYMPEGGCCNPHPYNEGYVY
# Procedure, shortened: as §1
sequence,measurement,setting,value
CTGCCC,binding signal,FEV,"1.37 fold enrichment (6-mer frequency, TF over GST control)"
same,binding signal,ETV5,"1.25 fold enrichment (6-mer frequency, TF over GST control)"
same,binding signal,HSF1,"1.05 fold enrichment (6-mer frequency, TF over GST control)"
same,binding signal,SPIC,"1.42 fold enrichment (6-mer frequency, TF over GST control)"
same,binding signal,ELF4,"1.29 fold enrichment (6-mer frequency, TF over GST control)"
same,binding signal,ELK4,"1.42 fold enrichment (6-mer frequency, TF over GST control)"
same,binding signal,ETV2,"1.38 fold enrichment (6-mer frequency, TF over GST control)"
same,binding signal,ELF3,"1.09 fold enrichment (6-mer frequency, TF over GST control)"
same,binding signal,ETV1,"1.2 fold enrichment (6-mer frequency, TF over GST control)"
